An excerpt weighted towards active compounds, which were near 5.7% of everything screened.
Nrf2 block: inhibitors of Nrf2 signaling | A549 ARE-Fluc reporter, luciferase luminescence, 18-24 h | Potency, µM (titrated, usually from 46 µM), without a hit: at the highest dose activity change, negative = inhibition, most hits filed as inhibitors | 360,000 compounds, 2.1% hits; further: potency means the concentration at half of the fitted maximal effect; nearly all actives have a fitted effect of over 60% in size
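A549 ARE_Fluc cells, 5000/well, 5% FBS OPTI-MEM; compounds in dose-response, 18-24 h at 37 °C/5% CO2; CellTiter-Fluor viability read (Ex 405/Em 525), then BugLite luciferase luminescence = Nrf2 activity.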
PI4K2A block: blocks human PI4K2A kinase activity. Q9BTU6. purified PI4K2A, ADP-Glo luminescence, 1 h; hits give low values. activity change, negative = inhibition, % at 76.9 µM. 420,000 compounds, 0.13% hits. AID 1346378; in the data active means activity change below about -50%; inconclusive means mostly about -30% to -49%;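 further: -100% = wells without enzyme as full effect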
Target sequence (Q9BTU6 whole entry, looked up): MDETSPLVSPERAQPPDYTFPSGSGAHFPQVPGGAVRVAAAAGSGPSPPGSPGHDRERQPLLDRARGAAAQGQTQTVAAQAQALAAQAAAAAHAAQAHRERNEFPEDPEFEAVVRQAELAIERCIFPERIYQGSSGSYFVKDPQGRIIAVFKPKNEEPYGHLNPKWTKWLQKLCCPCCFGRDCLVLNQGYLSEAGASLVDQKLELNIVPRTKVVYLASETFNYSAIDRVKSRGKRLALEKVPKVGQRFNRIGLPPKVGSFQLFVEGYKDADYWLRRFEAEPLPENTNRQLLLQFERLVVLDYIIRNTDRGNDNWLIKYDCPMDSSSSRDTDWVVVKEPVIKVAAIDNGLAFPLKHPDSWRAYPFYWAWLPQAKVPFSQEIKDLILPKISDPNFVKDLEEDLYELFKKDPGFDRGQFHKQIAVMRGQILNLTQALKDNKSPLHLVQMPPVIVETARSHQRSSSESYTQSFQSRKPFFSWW
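PI4K2A activity was measured by ADP-Glo luminescence: enzyme (4 ug/mL stock) and phosphatidylinositol (1.2 mM stock) in Tris pH 7.5/MgCl2/EGTA/Triton X-100 buffer were reacted with ATP (300 microM stock) for one hour at ambient temperature.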
A549 viability: A549 cytotoxicity, counter-screen for Nrf2 inhibitors; 390,000 compounds, 0.16% hits; AID 504648; Potency, µM (highest dose often 46 µM), without a hit: top-dose activity change, negative = cytotoxicity, hits mostly inhibitors; A549 ARE-Fluc cells, CellTiter-Fluor viability, 18-24 h; further: potency means the concentration at half of the fitted maximal effect
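Cytotoxicity counterscreen: CellTiter-Fluor fluorescence was measured in A549 ARE_Fluc cells after 18-24 h of compound exposure in a concentration series. The subsequent BugLite luminescent read reports ARE-luciferase activity.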
KB-V1 cytotox: kills drug-selected multidrug resistant KB-V1 cells; Potency, µM (highest dose often 46.1 µM), hits mostly cytotoxic; 400,000 compounds, 3.4% hits; AID 1347076; KB-V1 MDR cells viability, CellTiter-Glo, 72 h; further: potency means the concentration at half of the fitted maximal effect; nearly all actives have a fitted effect of over 60% in size
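Cells of the MDR subline KB-V1 are plated, dosed with compound at multiple concentrations, and incubated 72 h at 37 degrees C; CellTiter-Glo is then added and luminescence read after 10 min.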
KB-3-1 tox: kills parental KB-3-1 adenocarcinoma cells | KB-3-1 viability, CellTiter-Glo ATP luminescence, 72 h | 400,000 compounds, 1.4% hits | Potency, µM (titrated, usually from 46.1 µM), actives largely listed as cytotoxic; further: potency means the concentration at half of the fitted maximal effect; nearly all actives have a fitted effect of over 60% in size
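KB-3-1 cells, DMEM (no phenol red) + 10% FBS; compound by pin transfer, 72 h, 37 °C. Readout: CellTiter-Glo luminescence after 10 min. Data normalized, curve-fitted.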
Giardia kill: Giardia lamblia killing. Giardia lamblia trophozoite viability. activity change, % at 7.66 µM, hits read low. 340,000 compounds, 0.15% hits. AID 540267; in the data active means activity change below about -80%; inconclusive means between about -30% and that limit;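 further: parasites exposed to compound for two days anaerobically before the ATP read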
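Media and compound were dispensed first, then trophozoites at 100 cells/well; plates sat 48 hrs at 37 deg C without oxygen before ATP luminescence reagent was added and read after 15-30 min at room temperature.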
* = called active by the depositor; i = inactive; ? = inconclusive; / = not tested or not shown; ! = repeats disagree. Unless noted, the call rests on the fitted dose curve; in most records, active means well fitted curve in the direction sought with a large enough effect; inconclusive means small, poorly fitted or top-dose-only effect, or another doubt; inactive means no such curve, though single readings can be large; an effect the other way counts as inactive or inconclusive. Unless noted, on the % scale 0 is the no-effect control and ±100 the full control effect.

SMILES	Nrf2 block	PI4K2A block	A549 viability	KB-V1 cytotox	KB-3-1 tox	Giardia kill
CC(=O)N1CCN(C(=S)Nc2ccc(SC(F)F)cc2)CC1	-2%	4	3%	21µM*	i	4
S=c1[nH]nc(-c2cc(-c3ccccc3)n[nH]2)n1/N=C/C(Br)=C/c1ccccc1	23µM*	-10	?	?	15µM*	-2
Nc1nc2ccc(Cl)cc2cc1C(=O)NCCc1c[nH]c2ccccc12	/	-5	/	i	9.2µM*	/
CN(C)c1cccc(-c2nnc(SCCCC#N)o2)c1	?	2	-12%	21µM*	i	-21
COc1nc(OC)nc(N2CCC(C(=O)NCc3ccco3)CC2)n1	10%	6	-6%	?	i	0
CC(C)N1CCCCC(NC(=O)c2ccc(F)cc2)C1=O (configuration not stated)	/	0	/	/	/	/
CCOC(=O)c1cccc(NC(=O)c2oc3c(c2C)-c2nn(CC)cc2CC3)c1	-4%	?	10%	/	/	/
CCOC(=O)c1c(NC(=O)C2=C(C)NC(=S)NC2c2ccc(C)cc2)sc(C)c1C (configuration not stated)	?	3	-19%	21µM*	?	7
COc1ccccc1C(=O)Nc1nnc(CCc2ccccc2)s1	-9%	-2	12%	?	12µM*	10
CC(=O)Oc1ccc2c(=O)c(Oc3ccccc3)coc2c1OC(C)=O	-4%	-7	1%	13µM*	?	-3
O[C@H]1C[C@H](c2ccccc2)N(CC2CCCCC2)C[C@@H]1n1cc(C2CC2)nn1	/	-6	/	i	?	/
CCOc1ccc(-c2nnn(CC(=O)Nc3cccc(OC)c3)n2)cc1OCC	?	-5	16%	?	i	20
CCCC[C@H]1C2CC(OC(=O)Nc3ccc(F)cc3)C(C2)[C@H]2CCCCN21 (some centres not stated)	/	-1	/	/	/	/
CCCCC(=O)Oc1ccc2oc(-c3ccc(OC)cc3)cc(=O)c2c1	11%	-4	2%	6.5µM*	i	/
COC(=O)c1ccccc1NC(=O)CSc1c2c(nc3ccc(Cl)cc13)CCCC2	3%	8	0%	/	/	/
O=C(Cc1ccc(Br)cc1)Nc1ncc([N+](=O)[O-])s1	?	2	-27%	?	21µM*	-93*
CC(C)(C)NC(=O)N1CCN(S(=O)(=O)c2ccc3c(c2)CCC3)CC1	15%	4	-1%	i	i	29
C/C(=N\NC(=O)c1ccccc1OCc1ccc(F)cc1)c1ccccn1	?	-3	?	?	12µM*	-18
CCOC(=O)c1sc(NC(=O)c2cccnc2)c(C#N)c1C	10%	-3	0%	i	i	6
CCCOCCOC(=O)c1[nH]c2c(c1C)C(=O)CC(c1cc(OC)ccc1OC)C2 (configuration not stated)	1%	-5	-13%	5.8µM*	5.8µM*	5
Cc1cc(C)cc(C(=O)C[n+]2cccc(Br)c2)c1	/	/	/	i	i	/
O=C(O)CSc1nnc2c(n1)[nH]c1ccccc12	0%	2	-9%	i	i	-22
O=C(c1ccc(C#Cc2ccccc2)cc1)N1CCC(O)CC1	/	-1	/	/	/	/
CCO[C@H]1OC(C(=O)NCc2ccccc2)=C[C@@H](c2ccc(Br)cc2)[C@@H]1CCCO	-5%	2	2%	?	i	-27
Cc1cc2c(s1)c1cnn(Cc3cc(F)cc(F)c3)c(=O)c1n2C	15%	/	-2%	/	/	/
SMILES	Nrf2 block	PI4K2A block	A549 viability	KB-V1 cytotox	KB-3-1 tox	Giardia kill
O=C(/C=C/c1cccs1)N1CCN(Cc2ccc3c(c2)OCO3)CC1	-1%	-4	9%	18µM*	i	1
O=C(Nc1ccccc1SC(=O)c1ccccc1)c1ccccc1	/	1	/	i	i	/
CN(C)c1ccc(C=c2c3cc(O)ccc3n3c2cc(-c2ccccc2)[n+]3C)cc1	18µM*	?	?	?	?	0
Cn1nnnc1Sc1ncnc2scc(-c3cccc([N+](=O)[O-])c3)c12	-27%	/	6%	/	/	/
Nc1c(-c2ccccc2)cnn1-c1cccc([N+](=O)[O-])c1	?	0	4%	23µM*	i	-4
Cc1ccc(C(=O)N2CCN(c3ccc(NC(=O)COc4ccccc4C)cc3)CC2)cc1	21µM*	-2	?	?	18µM*	1
CCOc1ccc(OCC)c(-c2c(=O)n(OCc3ccccc3C(=O)OC)c3ccccc3[n+]2[O-])c1	/	2	-11%	3.7µM*	i	-10
CC(C)Cn1c(SCC(=O)Nc2ncccn2)nc2ccccc21	9%	-3	10%	i	i	-2
CC(Nc1oc(-c2ccc(COc3ccccc3)o2)nc1C#N)c1ccccc1 (configuration not stated)	-25%	3	-10%	i	i	/
CC1CC(C)CN(c2nc3c(c(=O)[nH]c(=O)n3C)n2CCCSc2nc3ccccc3s2)C1 (configuration not stated)	3%	2	-3%	4.1µM*	i	15
CCCCC(=O)Nc1ccnc(-c2cccnc2)n1	?	2	3%	16µM*	i	3
COC(=O)C1CN(Cc2ccccc2)CCS(=O)(=O)N1Cc1cn(Cc2cccc(Cl)c2)nn1 (configuration not stated)	/	-3	/	/	/	/
CCn1c(SCc2nc(-c3cccs3)no2)nnc1-c1c[nH]c2ccccc12	18µM*	-3	?	i	i	4
CCOC(=O)N1CCC(NC(=O)c2cc(-c3ccc(F)cc3)[nH]c2C)CC1	23µM*	-1	-29%	i	i	1
CC(C)=CCC/C(C)=C/CNC(=O)C[C@H]1C[C@H](C(=O)N2CCCCC2)[C@@]2(C)c3[nH]c4cc(CCC(=O)N(C)C)ccc4c3CCN2C1=O	?	-2	-13%	i	i	3
Nn1c(SCC(=O)Nc2cc(C(F)(F)F)ccc2Cl)nnc1-c1n[nH]c2c1CCC2	/	-1	/	/	/	/
O=C(Nc1ccc(C(F)(F)F)cc1)c1ccc(NC(=O)C2CCCO2)cc1 (configuration not stated)	21µM*	0	2%	i	i	2
Cc1ccc(C)c(S(=O)(=O)N2CCCOC2CNC(=O)C(=O)NCCC2=CCCCC2)c1 (configuration not stated)	?	3	0%	5.2µM*	i	-9
COc1ccc(C(=O)Nc2ccccn2)cc1S(=O)(=O)N1CCOCC1	13%	-3	1%	/	/	21
O=C(CSc1nc2nn(-c3ccccc3)c(=O)c-2c2n1CCCCC2)Nc1ccc(F)c(F)c1	18µM*	-6	?	i	i	21
COc1cccc(CNC(=O)c2cccc(S(=O)(=O)N3CCN(Cc4ccccc4)CC3)c2)c1	-17%	-3	-6%	15µM*	i	19
